For 61 compounds, inhibition results are on record in PubChem BioAssay AID1578 (Sanford-Burnham Center for Chemical Genomics, 2009).

Broadly, the inhibition is the change of the read-out against control, counted positive when it falls.

Values joined by “and” are separate entries in the source; they are usually repeats but may differ in a detail not shown here. Identical values can stand only once. The campaign covered roughly 290,000 compounds. About 3,000 (1%) were called active. No stated cut-off is given here; in the data, active means inhibition mostly above about 36% (no sharp cut-off); inactive means mostly below about 34%. The full list was thinned out, with actives kept by preference.

The nature of this assay: inhibition of NOD1-driven NF-kB reporter – cell-based, luminescence, uHTS, primary screen (AID 1578).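 Further: HEK-293T reporter cells stimulated with the NOD1 agonist gamma-tri-DAP.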 Conditions: NOD1-driven NF-kB luciferase reporter cells, at 4 µM, hits give high values.
In the case of `O=C(Nc1ccncc1)c1cccs1`, the inhibition is 37.2% (inactive).

In the case of `CCOC(=O)c1cnc2ccc(C(=O)OC)cc2c1Nc1ccc(C(=O)O)cc1`, the inhibition was -16.9% (inactive).

Turning to `CCCc1nc2c([nH]1)c(=O)n(C)c(=O)n2C`, the inhibition was -7.1% (inactive).

On to `CC(C)(C)C(=O)NC(=S)Nc1sc2c(c1C#N)CCCCC2`, for which the inhibition is -10.7% (inactive).

`CCCNC(=S)N1CCC(C(=O)c2ccc(F)cc2)CC1`: the inhibition is -20.1% (inactive).

In the case of `COc1ccc(CCNC(=O)C(C)OC(=O)c2ccco2)cc1OC` (stereo unspecified), the inhibition was -19.4% (inactive).

As to `CCOc1cccc(CNc2ccc(O)cc2)c1OCc1ccccc1Cl`, the inhibition is 39.2% (active).

As for `CCN(CCn1cccn1)Cc1cn[nH]c1-c1cccc2ccccc12`, the inhibition was -11.1% (inactive).

As for `Cc1cc(C)cc(NC(=O)COc2ccc(C(=S)N3CCOCC3)cc2)c1`, the inhibition is -14.5% (inactive).

On to `CCCCc1ccc(NC(=O)C(=O)NCCN2CCN(Cc3ccc([N+](=O)[O-])cc3)CC2)cc1`, for which the inhibition is 34.7% (active).

Take `CCOc1ccc(NC(=O)c2cccc(NC(=O)c3ccccc3)c2)cc1`: the inhibition was 4.1% (inactive).

In the case of `O=C(CC(CC(=O)c1ccccc1)c1ccccc1)c1ccccc1`, the inhibition is -4.1% (inactive).

For `CCCCn1c(SCC(=O)Nc2nnc(C)s2)nc2c1c(=O)n(C)c(=O)n2C`, the inhibition was 6.2% (inactive).

Turning to `Cc1ccc(/C(O)=C2\C(=O)C(=O)N(C)C2c2ccc(Br)cc2)cc1` (stereo unspecified), the inhibition was -22% (inactive).

With `COc1ccc(-c2cc3nc(C)cc(C)n3n2)cc1`, the inhibition is -76.5% (inactive).

For the compound `O=S(=O)(NCc1ccco1)c1ccc(Cl)nc1`, the inhibition is -15.7% (inactive).

In the case of `O=C(c1ccc(Br)c([N+](=O)[O-])c1)N1CCN(Cc2ccccc2)CC1`, the inhibition is -6.4% (inactive).

For the compound `O=C(COC(=O)c1cc(-c2ccc(Cl)s2)nc2ccccc12)NCc1ccco1`, the inhibition was -9.8% (inactive).

As for `O=C(COC(=O)Cc1ccc(Cl)cc1)Nc1c(F)cccc1F`, the inhibition is -44% (inactive).

For the compound `Cn1c2ccccc2c(=O)c2ccc(C#CC3(O)CCCCC3)cc21`, the inhibition is 82% (active).

As for `COc1c(Cl)cc(-c2noc(C)c2C(=O)NCCc2ccc(C)cc2)cc1Cl`, the inhibition was -10.2% (inactive).

For `O=c1cc(NS(=O)(=O)c2ccccc2)nc(SCc2ccccc2Cl)[nH]1`, the inhibition is -0.5% (inactive).

On to `O=C(CN1C(=O)/C(=C/c2ccccc2F)Sc2ccccc21)NCc1cccnc1`, for which the inhibition is 59.2% (active).

Turning to `Cc1cc(C)c2nc(NNC(=O)c3cc(-c4cccs4)nc4ccccc34)sc2c1`, the inhibition is -29.4% (inactive).

As to `COc1cc(OC)cc(-c2nnc(SCC(=O)Nc3cccc(C(=O)O)c3)s2)c1`, the inhibition is -32.1% (inactive).

On to `CC(=O)N1[C@H](C)C=C[C@]1(Cc1ccccc1)C(=O)NCc1cc(F)cc(C(F)(F)F)c1`, for which the inhibition was 5.4% (inactive).

Turning to `COC(=O)/C(=C\c1ccc(O)cc1)c1nc2ccccc2[nH]1`, the inhibition was -44.4% (inactive).

Regarding `CCS(=O)(=O)N1CCN(c2ncnc3sc(C)c(C)c23)CC1`, the inhibition was -20% (inactive).

With `CCOc1ccc(N/C(=N/c2nc(C)cc(C)n2)NC(C)=O)cc1`, the inhibition was -12% (inactive).

For `Cc1ccc(C(NC(=O)N2CCCCC2)=C(Cl)Cl)cc1F`, the inhibition is 74% (active).

`COc1cc(/C=N/O)cc(Br)c1OS(=O)(=O)c1ccc(C)cc1`: the inhibition is 78% (active).

Regarding `COc1cccc(C(CNC(=O)C(c2ccccc2)c2ccccc2)N(C)C)c1` (stereo unspecified), the inhibition was -20.7% (inactive).

Turning to `CCOC(=O)c1sc2ccccc2c1OC(=O)c1ccccc1`, the inhibition was 38.2% (inactive).

With `CCN(CC)C(=S)NC(=O)c1ccc(F)cc1`, the inhibition was -25% (inactive).

For the compound `COc1ccc(-c2cc(CNC(=O)CCl)on2)cc1`, the inhibition was 54.5% (inactive).

With `COc1cc(NC(=O)Cn2ncc(Cl)c(Cl)c2=O)c(C)cc1[N+](=O)[O-]`, the inhibition was 91.3% (active).

Regarding `O=C(O)c1cc(C(F)(F)F)nc2c(C(F)(F)F)cccc12`, the inhibition was -18.1% (inactive).

Turning to `Cc1ccc(C)c(NC(=O)C2CC(O)CN2C(=O)OCc2ccccc2)c1` (stereo unspecified), the inhibition was 4.8% (inactive).

Take `CCC(NC(=O)NNC(=O)c1ccncc1)(C(F)(F)F)C(F)(F)F`: the inhibition was -3.5% (inactive).

With `Cc1cc(C(=O)OCC(=O)NC(C)C)c(C)o1`, the inhibition is -4% (inactive).

In the case of `CCn1cc([N+](=O)[O-])c(C(=O)Nc2nc(-c3ccc(C)c(C)c3)c(C)s2)n1`, the inhibition is -63.4% (inactive).

Take `O=C(/C=C/c1ccc([N+](=O)[O-])o1)NNC(=O)c1ccc(F)cc1`: the inhibition was 66.9% (active).

On to `O=c1nc(SCc2ccc(Cl)cc2)nc(-c2ccccc2)[nH]1`, for which the inhibition is -3.2% (inactive).

For the compound `CCOc1ccc(-c2nc(N)ncc2-c2ccc(Cl)cc2)c(O)c1`, the inhibition is 34.1% (active).

As to `Brc1ccc(-c2ccc(/C=N/Nc3nncc(-c4ccccc4)n3)o2)cc1`, the inhibition is -106% (inactive).

Regarding `COc1ccc(CCNC(=O)C2CCN(S(=O)(=O)c3ccc4c(c3)oc(=O)n4C)CC2)cc1OC`, the inhibition is -10.7% (inactive).

As to `COc1cccc(C2CC(c3cccs3)=NN2S(C)(=O)=O)c1OC` (stereo unspecified), the inhibition is -30.3% (inactive).

For `CCC1=C/C(=C/c2sc3ccccc3[n+]2CC)CC(C)(C)C1`, the inhibition was -7.6% (inactive).

In the case of `CC1CC(NC(=O)Cc2ccc(Br)cc2)CC(C)(C)C1` (stereo unspecified), the inhibition is -9.8% (inactive).

Regarding `Cc1cccc(C(=O)NC(=O)Nc2c(C)cc(C)nc2C)c1`, the inhibition was -46.9% (inactive).

Take `Cc1sc2ncnc(NC3CCN(Cc4ccccc4)CC3)c2c1C`: the inhibition was 42.7% (inactive).

With `CCOC(=O)CSc1cccc2cccnc12`, the inhibition is 85.4% (active).

For the compound `O=C1NC(=O)/C(=C\c2ccc(O)cc2O)S1`, the inhibition was -22.3% (inactive).

As to `COc1ccc(/C=C2\N=C(SC)N(c3ccccc3OC)C2=O)cc1`, the inhibition was 53.5% (active).

On to `COc1ccccc1NC(=S)NC(=O)C1CC1`, for which the inhibition is -18.7% (inactive).

Consider `CC1(C)CC(=O)c2sc(NC(=O)c3ccccc3)nc2C1`, for which the inhibition is -45.6% (inactive).

Regarding `CCSc1nc(N)c(C#N)c(-c2ccccc2Cl)c1C#N`, the inhibition was -2.6% (inactive).

In the case of `CCN1CCN(Cc2ccc(NC(=O)c3ccc(C)c(NC(=O)N4CCNC4=O)c3)cc2C(F)(F)F)CC1`, the inhibition is -7.6% (inactive) and 18% (inactive).

With `C/C(=N\Nc1ccc(Cl)cc1)c1ccccn1`, the inhibition was -119% (inactive).

With `Cc1ccc(S(=O)(=O)NC(Cc2ccccc2)C(=O)NN)cc1` (stereo unspecified), the inhibition was -27.9% (inactive).

With `COc1ccc(C(=O)N2CCCC(C(=O)N3CCN(c4ccccc4)CC3)C2)cc1` (stereo unspecified), the inhibition is 2.5% (inactive).
